Assay results: the supplement of paper PMC6555819

Columns and labels:
Test in all cases: PBM binding z-score (relative to random genomic background probes); higher = stronger binding; sequences stand for … in GC…GCGATTGACAGCGTAGAATGAAGG
[1] = test system: PPARg:RXRa DBDmut IVT, anti-RXR (DBD mutation: RXRa K156A/R161A, NR concentration 270 nM, RXRa partner concentration 90 nM)
Summary of the method: (§1)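 The probes on custom Agilent 4×180K protein-binding microarrays were double-stranded, with 34-nt variable regions bearing direct-repeat seeds, single-nucleotide variants, half-site ablations and random human genomic background sequences. Incubation lasted 1 h with ligand-free nuclear receptor dimers in PBS pH 7.4, 2% milk, 0.02% Triton X-100, 1 mM DTT, 0.2 mg/mL BSA and 0.4 mg/ml salmon testes DNA. Antibodies against each partner (one per run) detected bound dimers, and fluorescence scans were regression-normalized. Binding z-scores take the random background probes as reference.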

[2] = test system: PPARg:RXRa IVT, anti-PPARg (NR concentration 270 nM, RXRa partner concentration 90 nM)
Summary of the method: as §1

[3] = test system: PPARg DBDmut:RXRa IVT, anti-PPARg (DBD mutation: PPARg1 K132A/R137A, NR concentration 270 nM, RXRa partner concentration 90 nM)
Summary of the method: as §1

[4] = test system: PPARg DBDmut IVT, anti-PPARg (DBD mutation: PPARg1 K132A/R137A, NR concentration 270 nM)
Summary of the method: as §1

[5] = test system: PPARg homodimer (NR concentration 180 nM)
Summary of the method: as §1

[6] = test system: PXR:RXRa (NR concentration 270 nM, RXRa partner concentration 90 nM)
Summary of the method: as §1

[7] = test system: PXR homodimer (NR concentration 270 nM)
Summary of the method: as §1

[8] = test system: RARa:RXR (NR concentration 270 nM, RXRa partner concentration 90 nM)
Summary of the method: as §1

[9] = test system: RARa homodimer (NR concentration 270 nM)
Summary of the method: as §1

[10] = test system: RARb:RXRa (NR concentration 270 nM, RXRa partner concentration 90 nM)
Summary of the method: as §1

[11] = test system: RARb homodimer (NR concentration 270 nM)
Summary of the method: as §1

[12] = test system: RARg:RXRa (NR concentration 270 nM, RXRa partner concentration 90 nM)
Summary of the method: as §1

[13] = test system: RARg homodimer (NR concentration 270 nM)
Summary of the method: as §1

[14] = test system: RXRa DBDmut IVT, anti-RXR (DBD mutation: RXRa K156A/R161A, NR concentration 90 nM)
Summary of the method: as §1

[15] = test system: RXRa homodimer (NR concentration 180 nM)
Summary of the method: as §1

[16] = test system: THRa:RXRa (NR concentration 90 nM, RXRa partner concentration 90 nM)
Summary of the method: as §1

[17] = test system: THRa homodimer (NR concentration 90 nM)
Summary of the method: as §1

[18] = test system: VDR:RXRa (NR concentration 270 nM, RXRa partner concentration 90 nM)
Summary of the method: as §1

[19] = test system: VDR homodimer (NR concentration 270 nM)
Summary of the method: as §1

| Sequence | PBM binding z-score [1] | PBM binding z-score [2] | PBM binding z-score [3] | PBM binding z-score [4] | PBM binding z-score [5] | PBM binding z-score [6] | PBM binding z-score [7] | PBM binding z-score [8] | PBM binding z-score [9] | PBM binding z-score [10] | PBM binding z-score [11] | PBM binding z-score [12] | PBM binding z-score [13] | PBM binding z-score [14] | PBM binding z-score [15] | PBM binding z-score [16] | PBM binding z-score [17] | PBM binding z-score [18] | PBM binding z-score [19] |
| --- | --- | --- | --- | --- | --- | --- | --- | --- | --- | --- | --- | --- | --- | --- | --- | --- | --- | --- | --- |
| GCATATAGGTAAGACAAGGTGAAAGTCCGATTGT | 3.48 | 2.15 | 0.16 | 0.225 | 0.496 | 0.219 | -0.205 | 1.44 | -0.191 | 0.391 | 0.617 | 0.376 | 0.405 | 0.267 | 0.545 | 3.81 | 0.676 | 0.0453 | -0.12 |
| GATACAGGGTCAAGGACAGAGTACGCGTATTGAT | 3.11 | 3.89 | 1.4 | 0.618 | 2.51 | 3.92 | 0.786 | 4.72 | 1.69 | 4.52 | 3.58 | 5.67 | 5.78 | 2.36 | 6.51 | 3.85 | 2.14 | 4.78 | 2.72 |
| TCTGGCAGGCCAGAGGGTCACTCAAGAGGTACGG | 0.0912 | 0.182 | -0.722 | -0.915 | 0.353 | 1.59 | -0.371 | 2 | -0.717 | 2.31 | 2.63 | 2.81 | 1.94 | -0.443 | 2.6 | 1.62 | -0.676 | 1.5 | 0.353 |
| TCGAGTAGTTTAGGGGCATTCAGAATGGCGTCGA | 0.75 | -0.281 | -0.799 | -1.01 | -0.288 | 0.444 | -0.187 | 0.532 | -0.906 | 0.653 | 0.436 | 0.014 | -0.0825 | 0.68 | 0.467 | 1.33 | 0.108 | 0.605 | 1.55 |
| GGAACGAGGGTAAAGTTGATAGCATCTGTCGACG | 2.48 | 2.91 | 0.376 | -0.666 | 0.544 | 0.0856 | -0.214 | 0.287 | -0.126 | 0.952 | 0.332 | 0.683 | 0.562 | 0.929 | 0.974 | 0.383 | -0.45 | 0.137 | 0.411 |
| CCTAGTTGGTCAGGAGGTCGCACACCGGATATGA | 0.576 | 1.51 | -0.0553 | -0.0724 | 1.86 | 1.24 | 0.681 | 1.59 | 1.17 | 1.98 | 2.18 | 2.4 | 1.98 | -0.149 | 1.86 | 1.66 | 0.99 | 1.41 | 1.59 |
| CCGGCTAGGTCAATGGTCAGCTAAAGCAGCTCGC | 3.12 | 2.61 | -1.05 | -0.801 | 0.684 | 0.817 | -0.491 | 1.75 | 0.248 | 3.8 | 3.19 | 3.59 | 4.45 | 1.33 | 2.4 | 2.16 | 0.768 | 0.907 | 0.413 |
| TCTAGTTGGTCACAGAGGTCACACACGACGGGTA | 2.85 | 4.35 | 1.86 | 0.876 | 6.9 | 5.58 | 2.89 | 6.16 | 4.36 | 4.28 | 4.61 | 5.8 | 5.57 | 1.63 | 6.43 | 3.97 | 2.54 | 6.44 | 4.18 |
| TCTCGGAGGACCCGAAGGTCAGAGCTTTCCAGAG | 0.809 | -0.16 | -1.17 | -1.31 | 0.165 | 1.42 | -0.264 | 1.89 | -0.281 | 2.35 | 2.83 | 2.16 | 1.76 | -0.207 | 1.82 | 1.62 | -0.184 | 0.636 | -0.145 |
| AGAATGAGGTTATTAAGATCCGGGAATTGCGGTC | 2.93 | 2.17 | 0.655 | 0.352 | 1.11 | 0.959 | 0.153 | 1.28 | -0.0311 | 1.48 | 0.644 | 0.904 | 0.682 | 1.93 | 1.68 | 2.29 | 0.695 | 1.08 | 0.784 |
| GCTGCTAGGTGAGGTTGGTCAGCTAACGGGTACG | 2.07 | 0.995 | -0.621 | -0.843 | -0.464 | -0.499 | -0.63 | -0.358 | -0.904 | 0.502 | 0.45 | -0.285 | -0.239 | -0.389 | -0.532 | 0.337 | -0.133 | -0.472 | -0.159 |
| GGAACGAGGGCAATCGAGTTGATAGCATGGCGAT | 3.45 | 2.82 | -0.0288 | -1.1 | -0.25 | 3.29 | 0.305 | 0.677 | -0.463 | 1.6 | 0.554 | 1.14 | 1.22 | 1.84 | 0.638 | 2.64 | -0.649 | 3.11 | 1.87 |
| TCATATAGGTAAAGGTGACAGTCGAACGATATGA | 4.04 | 4.07 | 1.74 | 1.19 | 0.889 | 0.897 | 0.245 | 1.44 | 0.76 | 1.9 | 1.42 | 1.61 | 1.5 | 0.827 | 2.06 | 1.38 | -0.0654 | 0.874 | -0.0372 |
| GTAGCAAGGTGAATAGGTCGTTGATGAGTAGGCG | 1.19 | 1.9 | -0.625 | -1.04 | 0.211 | 0.451 | -0.13 | 1.08 | -0.0167 | 1.74 | 1.48 | 2.35 | 1.1 | -0.689 | 1.56 | 1.36 | -0.149 | 0.451 | -0.287 |
| CCTGCCAGGTCAATGGTCAGCTAAAGCAGCTCGC | 1.49 | 2.41 | -0.936 | -1.59 | 0.763 | 1.6 | -0.223 | 1.96 | -0.54 | 3.66 | 3.05 | 3.74 | 4.06 | 1.44 | 2.57 | 3.19 | 1.4 | 1.5 | 0.0635 |
